Measured values published in PubChem BioAssay AID1159580 (chemical genetic matrix, 2015).
The campaign covered roughly 5,500 compounds. About 2,000 (36%) were called active. Roughly 18% stayed inconclusive and do not appear here. No stated cut-off is given here; in the data, active means normalized growth mostly below about 0.91 (no sharp cut-off); inconclusive means no clear call, values can overlap the other calls; inactive means mostly above about 0.92. This is one part of the list.

Assay: chemical genetic growth profiling, strain panel (AID 1159580);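 further: tested at 20 µM; growth read once vehicle control cultures reached saturation at 30 °C; 1 = growth at the plate median or of vehicle wells; lower values mean less growth of the strain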
Conditions: S. cerevisiae deletion strains, growth OD

Measured: normalized growth

C=C1C(=O)OC2CC1C(OC(C)=O)C/C(C)=C/CC/C(C)=C/CC[C@]2(C)O (stereo partly specified)
inactive: locus YAL013W, strain DEP1, active compounds read low 0.999 | locus YAL021C, strain ccr4, active compounds read low 0.964 | locus YAL026C, strain drs2, active compounds read low 0.987 | locus YAL030W, strain snc1, active compounds read low 0.984 | locus YBL061C, strain skt5, active compounds read low 1.01 | locus YBR009C, strain hhf1, active compounds read low 1.01 | locus YBR021W, strain FUR4, active compounds read low 1.03 | locus YBR023C, strain chs3, active compounds read low 1.01 | locus YBR171W, strain sec66, active compounds read low 0.994 | locus YBR229C, strain ROT2, active compounds read low 1.02 | locus YBR231C, strain swc5, active compounds read low 1.01 | locus YBR279W, strain paf1, active compounds read low 0.996 | locus YCL011C, strain gbp2, active compounds read low 1 | locus YCL016C, strain dcc1, active compounds read low 1 | locus YCL029C, strain bik1, active compounds read low 1.02 | locus YCL061C, strain MRC1, active compounds read low 0.993 | locus YCL069W, strain vba3, active compounds read low 0.987 | locus YCR088W, strain abp1, active compounds read low 0.991 | locus YDL005C, strain med2, active compounds read low 0.992 | locus YDL035C, strain GPR1, active compounds read low 1.01 | locus YDL040C, strain nat1, active compounds read low 0.981 | locus YDL074C, strain BRE1, active compounds read low 1 | locus YDL101C, strain DUN1, active compounds read low 1.01 | locus YDL185W, strain tfp1, active compounds read low 1.02 | locus YDL192W, strain arf1, active compounds read low 1 | locus YDR001C, strain nth1, active compounds read low 0.982 | locus YDR069C, strain doa4, active compounds read low 1.01 | locus YDR101C, strain arx1, active compounds read low 1.03 | locus YDR137W, strain rgp1, active compounds read low 0.935 | locus YDR150W, strain NUM1, active compounds read low 1 | locus YDR159W, strain sac3, active compounds read low 1.03 | locus YDR162C, strain NBP2, active compounds read low 1.02 | locus YDR195W, strain ref2 1.02 | locus YDR297W, strain sur2, active compounds read low 0.997 | locus YDR318W, strain mcm21, active compounds read low 1 | locus YDR334W, strain swr1, active compounds read low 1.01 | locus YDR335W, strain msn5, active compounds read low 0.985 | locus YDR388W, active compounds read low 1.01 | locus YDR392W, strain spt3, active compounds read low 0.977 | locus YDR502C, strain sam2, active compounds read low 1.03 | locus YEL003W, strain gim4, active compounds read low 1.01 | locus YEL037C, strain rad23, active compounds read low 0.99 | locus YEL061C, strain CIN8 (second series), active compounds read low 0.994 | locus YEL061C, strain CIN8, active compounds read low 1.02 | locus YER015W, strain faa2, active compounds read low 1 | locus YER016W, strain bim1, active compounds read low 0.992 | locus YER110C, active compounds read low 1.02 | locus YER111C, strain swi4, active compounds read low 0.995 | locus YER155C, strain BEM2 (second series), active compounds read low 1.03 | locus YER155C, strain BEM2, active compounds read low 1 | locus YER167W, strain BCK2, active compounds read low 1.01 | locus YFR010W, strain ubp6, active compounds read low 0.995 | locus YGL078C, strain dbp3, active compounds read low 1.01 | locus YGL086W, strain mad1, active compounds read low 1.02 | locus YGL167C, strain pmr1, active compounds read low 0.988 | locus YGL173C, strain kem1, active compounds read low 1.01 | locus YGL227W, strain vid30, active compounds read low 0.989 | locus YGL240W, strain doc1, active compounds read low 1.02 | locus YGL248W, strain PDE1, active compounds read low 1.02 | locus YGL253W, strain hxk2, active compounds read low 0.923 | locus YGR135W, strain pre9, active compounds read low 1 | locus YGR252W, strain gcn5, active compounds read low 1.01 | locus YHR013C, strain ard1, active compounds read low 0.979 | locus YHR027C, strain rpn1, active compounds read low 0.99 | locus YHR030C, strain SLT2, active compounds read low 1.02 | locus YHR079C, strain IRE1 (second series), active compounds read low 1.01 | locus YHR094C, strain hxt1, active compounds read low 1.01 | locus YHR129C, strain ARP1, active compounds read low 1.01 | locus YHR142W, strain chs7, active compounds read low 1.01 | locus YHR200W, strain rpn10, active compounds read low 1.02 | locus YIL066C, strain RNR3, active compounds read low 1.01 | locus YIL073C, strain SPO22, active compounds read low 0.983 | locus YIL125W, strain kgd1, active compounds read low 1.01 | locus YIR030C, strain dcg1, active compounds read low 1.01 | locus YJL092W, strain hpr5, active compounds read low 0.988 | locus YJL095W, strain BCK1 (second series), active compounds read low 0.998 | locus YJL095W, strain BCK1, active compounds read low 1 | locus YJL115W, strain asf1, active compounds read low 0.982 | locus YJL129C, strain trk1, active compounds read low 1.01 | locus YJL134W, strain LCB3, active compounds read low 1 | locus YJL154C, strain vps35, active compounds read low 0.982 | locus YJL164C, strain tpk1, active compounds read low 0.981 | locus YJL166W, strain qcr8, active compounds read low 1 | locus YJL168C, strain set2, active compounds read low 1.03 | locus YJL187C, strain SWE1 (second series), active compounds read low 1.01 | locus YJL187C, strain SWE1, active compounds read low 0.978
